Source: PubChem (National Center for Advancing Translational Sciences (NCATS))
NPR1 antag: blocks ANP-stimulated signaling of human Npr1 receptor; P16066; HEK293 hNpr1 GloSensor cGMP, ANP-stimulated luminescence; Potency, µM (top dose mostly 46.3 µM), inactives show at the highest dose activity change, negative = inhibition, actives largely listed as inhibitors; 76,000 compounds, 1.6% hits; calls by dose curve; further: nearly all actives have a fitted effect of over 60% in size
Target sequence (P16066 whole entry, looked up): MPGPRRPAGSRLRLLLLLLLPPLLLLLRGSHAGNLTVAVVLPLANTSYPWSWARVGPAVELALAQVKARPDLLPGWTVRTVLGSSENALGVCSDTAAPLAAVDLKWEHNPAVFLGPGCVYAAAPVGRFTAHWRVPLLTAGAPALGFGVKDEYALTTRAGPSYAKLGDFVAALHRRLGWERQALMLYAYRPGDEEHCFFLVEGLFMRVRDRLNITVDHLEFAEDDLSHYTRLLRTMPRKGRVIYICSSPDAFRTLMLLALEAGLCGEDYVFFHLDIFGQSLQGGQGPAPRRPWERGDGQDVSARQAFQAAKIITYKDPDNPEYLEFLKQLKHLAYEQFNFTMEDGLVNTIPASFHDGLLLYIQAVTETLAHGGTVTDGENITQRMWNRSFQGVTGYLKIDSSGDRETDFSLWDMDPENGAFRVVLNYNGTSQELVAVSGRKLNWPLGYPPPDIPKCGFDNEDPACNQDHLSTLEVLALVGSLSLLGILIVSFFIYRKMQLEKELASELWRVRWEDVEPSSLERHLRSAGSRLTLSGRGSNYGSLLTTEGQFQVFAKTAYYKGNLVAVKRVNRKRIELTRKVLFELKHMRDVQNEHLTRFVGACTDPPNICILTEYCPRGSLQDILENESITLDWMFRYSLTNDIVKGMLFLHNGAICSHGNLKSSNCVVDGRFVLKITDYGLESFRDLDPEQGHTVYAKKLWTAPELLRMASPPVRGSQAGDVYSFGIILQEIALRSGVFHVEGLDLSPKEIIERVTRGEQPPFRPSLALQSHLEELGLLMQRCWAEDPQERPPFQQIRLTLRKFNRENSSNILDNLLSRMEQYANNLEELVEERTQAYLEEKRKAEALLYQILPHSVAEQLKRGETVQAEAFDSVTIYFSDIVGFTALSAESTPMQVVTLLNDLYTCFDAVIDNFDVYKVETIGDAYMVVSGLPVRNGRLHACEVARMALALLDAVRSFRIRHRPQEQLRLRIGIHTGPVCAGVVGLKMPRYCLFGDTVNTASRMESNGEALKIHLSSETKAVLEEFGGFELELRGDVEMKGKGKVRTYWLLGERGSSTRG
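Compound pre-incubated 30 min at room temperature on GloSensor-loaded HEK293 cells stably carrying hNpr1 and the pGS-40F cGMP biosensor. Stimulation uses hNppA at 0.1 nM final; luminescence is taken at baseline and 20 min post-agonist.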
GPT2 inhibitor: GPT2 alanine aminotransferase inhibition. Q8TD30. Recombinant GPT2, coupled pyruvate oxidase/HRP Amplex Red fluorescence. Potency, µM (titrated, usually from 57.7 µM), without a hit: top-dose activity change, negative = inhibition, actives largely listed as inhibitors. 100,000 compounds, 0.25% hits; further: nearly all actives have a fitted effect of over 60% in size
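Fluorescence of coupled pyruvate oxidase/HRP/Amplex Red system (50uM Amplex, 30 min, dark) reports pyruvate formed by GPT2. Enzyme reaction: 10ng/uL GPT2, 2mM L-alanine, 250uM a-KG, 30 min room temperature, pH 7.5; 50uM AOA control.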
FLuc inh: Photinus pyralis luciferase inhibition. Potency, µM (doses to about 115 µM), most hits filed as inhibitors. purified P. pyralis luciferase, luminescence, biochemical. 76,000 compounds, 2.5% hits. AID 1347043. P08659; further: nearly all actives have a fitted effect of over 65% in size
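Inhibitors were tested against purified firefly luciferase in a biochemical, low-substrate format (both substrates at 10uM) and luminescence measured with a CCD imager.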
NIH3T3 tox: cytotoxic compounds in NIH 3T3 cells; 94,000 compounds, 4.3% hits; Potency, µM (top dose mostly 96.7 µM), inactives show top-dose activity change, negative = cytotoxicity, most hits filed as inhibitors; NIH 3T3 viability, CellTiter-Glo ATP luminescence, 48-72 h; AID 1345082; further: nearly all actives have a fitted effect of over 55% in size
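Viability of NIH 3T3 cells after 48 or 72 hr compound treatment at 37 °C was assessed by CellTiter-Glo, with luminescence imaged following a 10 min room-temperature step.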
HEK293 tox: cytotoxic compounds in HEK 293 cells. HEK 293 viability, ATP luminescence (CellTiter-Glo), 48-72 h. Potency, µM (top dose mostly 115 µM), for the others: at the highest dose activity change, negative = cytotoxicity, usual class: inhibitors. 94,000 compounds, 6.6% hits; further: nearly all actives have a fitted effect of over 60% in size
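250 HEK 293 cells/well; compound by pintool; incubated 48 or 72 hr at 37 degree Celsius; CellTiter-Glo added, 10 min RT, luminescence imaged.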
Active calls of the source: *; i = inactive; ? = inconclusive; nt = no result given; [ ] = another dose, or the depositor's remark. Compounds with a hit are over-represented: about 10% of the library has one in this group of screens. Unless noted, the call rests on the fitted dose curve; in most records, active means well fitted curve in the direction sought with a large enough effect; inconclusive means small, poorly fitted or top-dose-only effect, or another doubt; inactive means no such curve, though single readings can be large; an effect the other way counts as inactive or inconclusive. On the % scale 0 is the no-effect control and ±100 the full control effect; potency means the concentration at half of the fitted maximal effect.

SMILES	NPR1 antag	GPT2 inhibitor	FLuc inh	NIH3T3 tox	HEK293 tox
Cc1noc2c(-c3cccnc3NC3CCC(O)CC3)cc(-c3ccccc3)nc12 (centres undefined)	2.6%[70.6 µM]	-16.0%[88.5 µM]	i	?	?
O=C1CC2(CCN(Cc3cccc4ccccc34)CC2)Oc2ccccc21	-14.3%	4.6%	i	?	35.5µM*
CN1C[C@H](NCc2cccc3c2OCO3)CCC[C@@H](C(=O)NCc2cc(F)cc(F)c2)CC1=O	-2.1%	i	i	?	-20.5%
CN(C)c1ccc(CN2CCNc3cnc(-c4ccccc4)cc3C2)cc1	-15.0%[70.6 µM]	i	i	?	100µM*
O=C(C1CC1)N1CCCC(C(=O)N2CCCC(c3nc4ccncc4[nH]3)C2)C1 (centres undefined)	nt	i	nt	-1.8%	i
Cc1oc2ccn(Cc3cccc(F)c3)c(=O)c2c1C(=O)NCC1CCCCC1	-15.7%	4.1%	i	39.8µM*	39.8µM*
CCc1ccccc1CN1CCCC2(Cc3ccccc3CNC2=O)C1 (centres undefined)	nt	i	nt	?	?
Cc1noc2c(-c3cccnc3NC3CCN(C)CC3)cc(-c3ccc(Cl)cc3)nc12	-1.8%[70.6 µM]	3.7%[88.5 µM]	i	22.4µM*	89.1µM*
COCc1ccc2c(c1)c(OC(C)(C)C(=O)NCC1CCOCC1)nn2Cc1cccnc1	4.7%	-29.6%	i	39.8µM*	i
O=C(NCc1ccccc1F)C1CCc2nnc(-c3cccc(C(F)(F)F)c3)n21 (centres undefined)	nt	i	nt	-11.1%	-12.3%
COc1ccc(-c2cc(N3CCCC(NC(=O)c4cc5ccccc5[nH]4)C3)n[nH]2)cc1 (centres undefined)	-18.4%	?	8.91µM*	?	?
C=CCNC(=O)N[C@H]1CCN2C(=O)c3cc(-c4cc(Cl)ccc4OC)ccc3NC(=O)[C@@H]2C1	-4.0%	-11.0%	i	?	-21.0%
C[C@@H](NC(=O)c1cc(-c2ccc(C(F)(F)F)cc2)nc2c1cnn2C)c1ccccc1	nt	nt	nt	-22.3%	0.9%
COc1ccc(C2Cn3cnc(C(=O)N4CCC(C(=O)Nc5cccc(Cl)c5)CC4)c3CO2)cc1 (centres undefined)	-24.1%	i	39.8µM*	-2.0%	?
CN1CC(=O)N(C2CCCCC2)Cc2c1ncnc2N1CCN(c2ncccn2)CC1	nt	i	nt	44.7µM*	44.7µM*
COc1ccc(Cn2c3c(c(=O)n2Cc2ccccc2)CCN(C(=O)c2nc4ccccc4[nH]2)C3)cc1	-19.9%	1.2%	i	20µM*	?
COc1ccc(C(=O)NC[C@@H]2CC[C@H]3C[C@@H]2C3(C)C)cc1	?	-7.1%[88.5 µM]	i	?	100µM*
COc1ccc(-n2c(=O)c(C(=O)NCC(F)F)nc3cccnc32)cc1	nt	i	nt	-14.1%	3.6%
Cc1ccc(NC(=O)C2CCN(C(=O)c3ncn4c3COC(c3ccc(F)cc3)C4)CC2)c(C)c1 (centres undefined)	-3.7%	-7.2%	35.5µM*	i	0.7%
O=[S+]([O-])(Nc1ccccc1)c1ccc2c(c1)OCCN(Cc1ccc(F)cc1)C2	?	3.6%[88.5 µM]	i	50.1µM*	70.8µM*
C#CCNC(=O)c1ccc2oc(-c3cccnc3)nc2c1	nt	i	nt	-15.1%[138 µM]	?
Cc1nc2cccnc2n1CC1CCCN(C(=O)Nc2ccc3c(c2)OCCO3)C1 (centres undefined)	1.7%	i	i	-1.8%	?
CN(c1ccccc1)c1ccc2nnc(-c3ccc(F)cn3)n2n1	-8.1%[70.6 µM]	-6.1%[88.5 µM]	i	?	?
CCCn1c(C)cnc1C1CCN(S(=O)(=O)c2cc(OC)ccc2OC)C1 (centres undefined)	-1.8%	-3.8%	i	i	-0.2%
Cn1cc(CN2C[C@@H]3C[C@H]2C(=O)N(CC2CC2)c2ccccc2O3)c2ccccc21	-9.3%[70.6 µM]	?	i	100µM*	?
SMILES	NPR1 antag	GPT2 inhibitor	FLuc inh	NIH3T3 tox	HEK293 tox
COc1ccc(C(=O)N2CCc3ccc(C(=O)NCc4cccc(F)c4)cc32)cc1	-25.8%	-15.3%	i	?	39.8µM*
C#CCNC(=O)C[C@@H]1C[C@@H](C(C)C)[C@H](CNS(=O)(=O)c2cccc(C#N)c2)C=C1C	-13.6%[70.6 µM]	i	i	?	?
Cc1cc(C)c(CNC(=O)c2cc(-c3cccnc3)cc3c2OCCN3C(C)C)c(=O)[nH]1	-0.4%[70.6 µM]	i	i	?	100µM*
COc1ccc(C(=O)N2CCCC(n3cc(-c4nc(-c5ccccc5)no4)nn3)C2)cc1F (centres undefined)	?	i	?	?	20µM*
N#Cc1cccc(-c2cn3cc(C(=O)NCc4ccccc4)nc3s2)c1	nt	i	nt	?	?
Cc1nn(-c2ccc(C(C)(C)C)cc2)c(C)c1[C@@H]1C=C[C@@H](NC(=O)NC(C)C)C1	?	i	14.1µM*	44.7µM*	44.7µM*
CC1=C[C@@H](CNC(=O)C2CCC2)[C@H](C(C)C)C[C@H]1Cc1nc2ccc(F)cc2[nH]1	?	?	i	39.8µM*	28.2µM*
CC(C)c1noc([C@@H]2C[C@@H](O)CN2Cc2cc3ccccc3o2)n1	-0.8%[70.6 µM]	-10.1%[88.5 µM]	i	-4.1%[174 µM]	-24.8%[172 µM]
Cc1cccc(NC(=O)N2C[C@@H](F)C[C@H]2C(=O)N2CCc3ccccc3C2)c1C	-4.5%	i	i	i	?
COc1cccc(C(=O)N2CCC(C(=O)N3CCC(N4CCOC4=O)CC3)CC2)c1	nt	i	nt	-8.1%	0.1%
COc1ccc(-c2cc3c(=O)n(CCNC(=O)c4cc(Cl)ccc4F)ccn3n2)cc1	-19.8%	-12.3%	?	-19.0%	79.4µM*
COc1ccc(-c2cc(C(=O)NCc3c(C)cc(C)[nH]c3=O)c3c(c2)N(C)CCO3)cc1	-18.3%[70.6 µM]	i	i	?	-23.3%[172 µM]
O=C(Nc1ccccc1)N1CCC2(CC1)SCC(=O)N2c1ccc(Cl)cc1	-3.8%	1.4%	22.4µM*	?	?
O=C(Nc1ccnn1C1CCN(Cc2ccc(-c3ccccc3)cc2)CC1)C1CC1	?	2.1%	i	35.5µM*	?
CCc1cc(CC[C@]2(C3CCCC3)CC(O)=C(Cc3nc4nc(C)cc(C)n4n3)C(=O)O2)cc(CC)n1	nt	i	nt	nt	nt
COc1ccc(-n2c(=O)c3c(n2Cc2ccccc2)CN(C(C)=O)CC3)cc1	5.1%[70.6 µM]	-12.2%[88.5 µM]	i	?	2.5%[172 µM]
CN(C)CCN(C)C(=O)c1cc(-c2ccccc2F)cc2c1OCCN2Cc1cccnc1	-3.2%	i	i	?	79.4µM*
CC1(c2ccccc2)N(Cc2ccccc2)C(=O)OC12CCN(Cc1cccc(O)c1)CC2 (centres undefined)	-14.9%	0.0%	i	?	?
O=C(c1ccc(Cl)nc1)N1CCCC(C(=O)N2CCC(c3nc4ccncc4[nH]3)C2)C1 (centres undefined)	nt	i	nt	-23.8%	-3.5%
Cc1nc(N2CCC(NC(=O)CC3CCCCC3)CC2)cc(C(F)(F)F)n1	0.2%	-9.3%	i	-35.6%	-20.4%
CC(C)(C)CC(=O)N1CCN2C(=O)c3cc(-c4ccc(Cl)cc4)ccc3NC(=O)[C@H]2C1	-13.7%	-24.5%	i	?	39.8µM*
